The record followed here is PubChem BioAssay (Tox21).

A short description of test [1]: qHTS assay to identify small molecule antagonists of the sonic hedgehog signaling (Shh) pathway (AID 1259369; calls by dose curve; further: nearly all actives have a fitted effect of over 45% in size; further: potency means the concentration at half of the fitted maximal effect). In outline:
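For antagonist detection, the reporter line received test compounds together with conditioned medium, incubated 24hr at 37 C, 5% CO2, then luminescence was recorded following 30min room-temperature luciferase reagent incubation.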
In general terms: qHTS replaces the single test concentration by a dilution series.

The target in test [2] is Estrogen receptor beta (Homo sapiens) (UniProt Q92731). Briefly: qHTS assay to identify small molecule agonists of the estrogen receptor beta (ER-beta) signaling pathway (AID 1259377; active means well fitted activation curve with a large enough effect in the signal ratio in the repeat runs, not every such curve was filed as active; the % refers to the signal ratio). In outline:
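Ratiometric beta-lactamase FRET read-out came after 2 h substrate loading at room temperature. It followed 16 h compound treatment at 37C of GripTite HEK293T cells carrying a UAS-bla reporter, plated in 2% charcoal-stripped FBS medium.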

The target is the same in test [3]. Kind of test: qHTS assay to identify small molecule antagonists of the estrogen receptor beta (ER-beta) signaling pathway (AID 1259378; active means well fitted inhibition curve with a large enough effect in the signal ratio in the repeat runs, not every such curve was filed as active; the % refers to the signal ratio; further: potency means the concentration at half of the fitted maximal effect). The method, boiled down:
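ER-beta-UAS-bla HEK293T cells in 2% charcoal-stripped FBS medium treated with compound plus 1nM final 17-beta-estradiol for 16 hr at 37C. Beta-lactamase reporter read by FRET substrate fluorescence after 2 hours at room temperature.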

Test [4] in a line: qHTS assay to identify small molecule agonists of the androgen receptor (AR) signaling pathway in the presence of an antagonist - cell viability counter screen (AID 1259379). Further: nearly all actives have a fitted effect of over 25% in size. Further: potency means the concentration at half of the fitted maximal effect. In outline: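 Seed MDA-kb2 at 3,000 cells/well; incubate 5 hr, 37C, 0% CO2. Add nilutamide to 3.0uM final, then pin compounds at 15 concentrations. Incubate 16 hr. Add CellTiter-Fluor at 15 hr, read fluorescence after 1 hr.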

The nature of test [5]: qHTS assay to identify small molecule agonists of the estrogen receptor beta (ER-beta) signaling pathway - cell viability counter screen (AID 1259380). Further: nearly all actives have a fitted effect of over 30% in size. Further: potency means the concentration at half of the fitted maximal effect. The method, boiled down:
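CellTiter-Glo read, 30 min RT, same wells as bla assay; cells ER-beta-UAS-bla HEK293T; 16 hr compound, 37C; medium 2% charcoal-stripped FBS.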

Test [6] in a line: qHTS assay to identify small molecule antagonists of the estrogen receptor beta (ER-beta) signaling pathway - cell viability counter screen (AID 1259382). Further: series mostly up to about 92 µM; nearly all actives have a fitted effect of over 55% in size. In outline:
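In this multiplexed counter screen, cells were seeded at 2,000 per well in medium with 2% charcoal-stripped FBS and incubated 6 hr before compound and 1nM final E2 were added. Sixteen hours later, ATP-based luminescence reported viability.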

Test [7] addresses Estrogen receptor (Homo sapiens) (UniProt P03372). Briefly: qHTS assay to identify small molecule agonists of the estrogen receptor alpha (ER-alpha) signaling pathway in the presence of an antagonist (AID 1259383; calls by dose curve; further: top concentration of the series differs between compounds; nearly all actives have a fitted effect of over 15% in size). The method, boiled down:
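Stably transfected VM7Luc4E2 reporter cells, kept 5 days in charcoal-stripped serum, received ICI-182,780 at 10.0nM final before compound addition. Following 22hr incubation at 37C and 5% CO2, luciferase signal was read by luminescence.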

Test [8] is described as follows: qHTS assay to identify small molecule agonists or antagonists of the thyroid stimulating hormone receptor (TSHR) signaling pathway - wild type cell line counter screen (AID 1259384; calls by dose curve). The method, boiled down: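 Wild-type Hek293 cells, 800/well, 18 h at 37C, then compound with Ro20-1724 for 30 min RT. cAMP by HTRF (cAMP-d2/anti-cAMP cryptate), 1 h RT, fluorescence read. 15 concentrations, triplicates.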

The target of test [9] is Thyrotropin receptor (Homo sapiens) (UniProt P16473). Kind of test: qHTS assay to identify small molecule antagonists of the thyroid stimulating hormone receptor (TSHR) signaling pathway (AID 1259385; calls by dose curve; further: nearly all actives have a fitted effect of over 20% in size; further: potency means the concentration at half of the fitted maximal effect). In outline: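 TSHR-HEK293 cells (800/well) plated 18 h, then compounds with Ro20-1724 and TSH at 1.5 ng/mL final, 30 min at room temperature. cAMP quantified by HTRF (cAMP-d2/anti-cAMP-cryptate, 1 h); 15 concentrations in triplicate.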
Chain of Thyrotropin receptor (Homo sapiens) (P16473 whole entry, looked up): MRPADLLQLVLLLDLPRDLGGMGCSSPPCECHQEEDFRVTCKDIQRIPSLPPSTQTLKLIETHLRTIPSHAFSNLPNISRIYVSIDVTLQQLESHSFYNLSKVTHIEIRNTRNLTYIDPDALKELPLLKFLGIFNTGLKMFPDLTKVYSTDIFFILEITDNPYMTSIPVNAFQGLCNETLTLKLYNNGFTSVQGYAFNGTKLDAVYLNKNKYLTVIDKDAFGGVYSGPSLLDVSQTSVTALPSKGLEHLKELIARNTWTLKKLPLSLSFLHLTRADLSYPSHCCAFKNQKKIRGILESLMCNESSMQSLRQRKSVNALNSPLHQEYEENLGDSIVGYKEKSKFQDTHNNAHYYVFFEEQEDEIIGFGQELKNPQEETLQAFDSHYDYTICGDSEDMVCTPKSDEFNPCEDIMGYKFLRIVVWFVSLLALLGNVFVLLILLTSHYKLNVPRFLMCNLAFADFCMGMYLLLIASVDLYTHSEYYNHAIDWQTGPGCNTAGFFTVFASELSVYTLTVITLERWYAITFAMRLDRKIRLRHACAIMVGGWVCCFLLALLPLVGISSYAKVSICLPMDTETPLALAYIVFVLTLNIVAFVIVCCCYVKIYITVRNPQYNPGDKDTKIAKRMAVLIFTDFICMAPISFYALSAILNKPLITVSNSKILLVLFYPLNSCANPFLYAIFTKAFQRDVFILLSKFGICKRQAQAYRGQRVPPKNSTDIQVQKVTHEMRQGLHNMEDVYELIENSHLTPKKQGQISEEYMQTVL

Test [10] can be described thus: qHTS assay to identify small molecule agonists of the estrogen receptor alpha (ER-alpha) signaling pathway in the presence of an antagonist - cell viability counter screen (AID 1259386).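 Further: series mostly up to about 92 µM; cells exposed to compounds for 22 h at 37 °C before the viability read; nearly all actives have a fitted effect of over 30% in size.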 In outline: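 Viability counter screen using VM7Luc4E2 (full-length ER-alpha, four ERE-luciferase). The cells were treated with compounds alongside ICI-182,780 10.0nM for 22hr, and live-cell protease fluorescence was quantified with CellTiter-Fluor.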

Test [11] has as its target Progesterone receptor (Homo sapiens) (UniProt P06401). Briefly: qHTS assay to identify small molecule agonists of the progesterone receptor (PR) signaling pathway (AID 1346784; calls by dose curve; further: nearly all actives have a fitted effect of over 30% in size). In outline: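 Agonist qHTS: compounds pinned onto 3,000 PR-UAS-bla HEK 293T cells per well in charcoal-stripped serum medium, 16hr at 37C, then beta-lactamase activity measured by LiveBLAzer FRET fluorescence after 2 hours at room temperature.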

For test [12] the target is unchanged. Kind of test: qHTS assay to identify small molecule antagonists of the progesterone receptor (PR) signaling pathway (AID 1346795; active means well fitted inhibition curve with a large enough effect in the signal ratio in the repeat runs, not every such curve was filed as active; the % refers to the signal ratio; further: potency means the concentration at half of the fitted maximal effect). In outline: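 Antagonist mode with agonist R5020 at 1 nM final and 16 hr incubation at 37C. Reporter was beta-lactamase driven by UAS in HEK293T (PR-UAS-bla), 2% charcoal-stripped serum; signal from LiveBLAzer FRET substrate, 2 hr at room temperature.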

Test [13] can be described thus: qHTS assay to identify small molecule antagonists of the progesterone receptor (PR) signaling pathway - cell viability counter screen (AID 1346798). Further: series mostly up to about 92 µM; nearly all actives have a fitted effect of over 50% in size. In outline: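 Cytotoxicity read as CellTiter-Glo luminescence (30 min, room temperature) in the same wells as the beta-lactamase readout. HEK293T PR-UAS-bla cells in charcoal-stripped 2% FBS received compound and R5020, then 16 h at 37C, 5% CO2.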

Test [14] is described as follows: qHTS assay to identify small molecule antagonists of the TGF-beta/Smad signaling pathway - cell viability counter screen (AID 1346824). Further: nearly all actives have a fitted effect of over 50% in size. The method, boiled down: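 SBE-bla HEK 293T cells, incubated overnight, then compound plus 0.25 ng/mL TGF-beta1 (stock added) for 5 hr at 37 C. Viability was read in the same wells by CellTiter-Glo luminescence after 30 min at room temperature.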

Test [15] in a line: qHTS assay to identify small molecule agonists of the TGF-beta/Smad signaling pathway - cell viability counter screen (AID 1346829). Further: top concentration of the series differs between compounds; nearly all actives have a fitted effect of over 45% in size. The method, boiled down: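 SBE-bla HEK 293T cells plated overnight, compound exposure 5 hr at 37 C. Viability read in the same wells by CellTiter-Glo luminescence after 30 min at room temperature, following the beta-lactamase read.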
Test [16] can be described thus: qHTS assay to identify small molecule agonists of the TGF-beta/Smad signaling pathway (AID 1346859; active means well fitted activation curve with a large enough effect in the signal ratio in the repeat runs, not every such curve was filed as active; the % refers to the signal ratio; further: series mostly up to about 77 µM). The method, boiled down:
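Fluorescence (ex 405 nm; em 460 and 530 nm) was read 2 h after LiveBLAzer FRET substrate at RT. The preceding compound treatment of overnight-plated SBE-bla HEK293T cells lasted 5 h at 37 C.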

The target in test [17] is Thyrotropin-releasing hormone receptor (Homo sapiens) (UniProt P34981). Briefly: qHTS assay to identify small molecule antagonists of the thyrotropin-releasing hormone receptor (TRHR) signaling pathway (AID 1346877; active means well fitted inhibition curve with a large enough effect in the repeat runs, not every such curve was filed as active; further: series mostly up to about 51 µM). In outline:
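Following an 18 h incubation at 37 °C and a 2 h calcium dye load, TRHR-HEK293 cells were exposed to compound (5 min, room temperature) and challenged with TRH, 1 nM final.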

Test [18] has the same target. Kind of test: qHTS assay to identify small molecule agonists of the thyrotropin-releasing hormone receptor (TRHR) signaling pathway (AID 1346891; calls by dose curve; further: series mostly up to about 58 µM). In outline: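 Agonist-mode intracellular calcium readout: kinetic fluorescence over 3 min at 1 s intervals after compound addition to TRHR-HEK293 cells (18 h seeded, 2 h dye-loaded at 37 C). Fifteen concentrations, triplicates.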

In test [19] the target is Androgen receptor (Homo sapiens) (UniProt P10275). Kind of test: qHTS assay to identify small molecule agonists of the androgen receptor (AR) signaling pathway in the presence of an antagonist (AID 1259381; calls by dose curve; further: nearly all actives have a fitted effect of over 15% in size). The method, boiled down:
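Test compounds at 15 concentrations were incubated for 16hr with MDA-kb2 reporter cells in presence of 3.0uM nilutamide (final). Signal: ONE-Glo luciferase luminescence.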

Test [20] in a line: qHTS assay to identify small molecule agonists of the progesterone receptor (PR) signaling pathway - cell viability counter screen (AID 1346799; calls by dose curve; further: nearly all actives have a fitted effect of over 45% in size). In outline:
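Cytotoxicity measured by CellTiter-Glo luminescence (30 min, RT) in the same wells as the PR beta-lactamase agonist read. Those HEK293T cells had 16 h compound treatment at 37 C in 2% charcoal-stripped FBS medium.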

Values joined by “and” are separate entries in the source; they are usually repeats but may differ in a detail not shown here. Equal entries are not always repeated. Inconclusive results are not listed. Some structures have more than one record in an assay (separate samples or runs), and their calls can disagree. Active and inactive are the calls of the source. Unless noted, the call rests on the fitted dose curve; in most records, active means well fitted curve in the direction sought with a large enough effect in the repeat runs; inconclusive means weak or mixed curves; inactive means no such curve, though single readings can be large; an effect the other way counts as inactive or inconclusive.

Chain of Estrogen receptor beta (Homo sapiens) (Q92731 whole entry, looked up): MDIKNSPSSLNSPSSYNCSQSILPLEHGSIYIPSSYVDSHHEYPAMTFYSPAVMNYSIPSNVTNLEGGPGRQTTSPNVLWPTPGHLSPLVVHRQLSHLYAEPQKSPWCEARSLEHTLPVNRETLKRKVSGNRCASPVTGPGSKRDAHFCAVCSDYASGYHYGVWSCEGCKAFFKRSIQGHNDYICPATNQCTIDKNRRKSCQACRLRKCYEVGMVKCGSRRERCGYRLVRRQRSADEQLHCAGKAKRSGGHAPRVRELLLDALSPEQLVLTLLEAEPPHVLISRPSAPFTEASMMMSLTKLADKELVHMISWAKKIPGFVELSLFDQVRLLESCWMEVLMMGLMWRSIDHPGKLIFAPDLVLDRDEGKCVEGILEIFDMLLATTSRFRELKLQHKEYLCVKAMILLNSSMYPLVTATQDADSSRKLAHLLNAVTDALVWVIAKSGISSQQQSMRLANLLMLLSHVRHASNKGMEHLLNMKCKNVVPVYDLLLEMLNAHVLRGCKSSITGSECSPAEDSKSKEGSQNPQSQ
Chain of Progesterone receptor (Homo sapiens) (P06401 whole entry, looked up): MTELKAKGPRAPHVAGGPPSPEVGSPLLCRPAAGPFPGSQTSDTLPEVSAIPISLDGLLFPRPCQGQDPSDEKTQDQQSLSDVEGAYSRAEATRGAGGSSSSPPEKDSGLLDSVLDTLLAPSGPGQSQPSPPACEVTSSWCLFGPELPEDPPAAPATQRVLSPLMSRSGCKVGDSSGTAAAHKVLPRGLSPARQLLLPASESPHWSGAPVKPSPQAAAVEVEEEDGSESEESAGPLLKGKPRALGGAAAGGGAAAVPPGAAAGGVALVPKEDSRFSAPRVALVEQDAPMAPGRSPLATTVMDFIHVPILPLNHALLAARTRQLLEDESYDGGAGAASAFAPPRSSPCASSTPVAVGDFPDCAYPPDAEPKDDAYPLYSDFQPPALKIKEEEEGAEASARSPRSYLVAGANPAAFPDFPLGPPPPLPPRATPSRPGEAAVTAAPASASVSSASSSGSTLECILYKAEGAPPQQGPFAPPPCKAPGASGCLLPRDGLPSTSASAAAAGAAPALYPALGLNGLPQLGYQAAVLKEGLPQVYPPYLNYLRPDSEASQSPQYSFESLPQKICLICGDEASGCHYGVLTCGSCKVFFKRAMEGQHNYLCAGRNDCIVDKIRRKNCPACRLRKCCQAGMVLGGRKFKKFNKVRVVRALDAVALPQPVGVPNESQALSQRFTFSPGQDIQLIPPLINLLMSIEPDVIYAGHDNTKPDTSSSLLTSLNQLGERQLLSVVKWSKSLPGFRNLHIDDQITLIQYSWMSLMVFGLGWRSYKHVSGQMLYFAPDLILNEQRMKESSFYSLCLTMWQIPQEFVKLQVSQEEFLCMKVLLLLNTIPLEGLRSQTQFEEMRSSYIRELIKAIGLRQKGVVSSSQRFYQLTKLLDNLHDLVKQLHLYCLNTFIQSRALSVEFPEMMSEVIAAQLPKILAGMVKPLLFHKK
Chain of Estrogen receptor (Homo sapiens) (P03372 whole entry, looked up): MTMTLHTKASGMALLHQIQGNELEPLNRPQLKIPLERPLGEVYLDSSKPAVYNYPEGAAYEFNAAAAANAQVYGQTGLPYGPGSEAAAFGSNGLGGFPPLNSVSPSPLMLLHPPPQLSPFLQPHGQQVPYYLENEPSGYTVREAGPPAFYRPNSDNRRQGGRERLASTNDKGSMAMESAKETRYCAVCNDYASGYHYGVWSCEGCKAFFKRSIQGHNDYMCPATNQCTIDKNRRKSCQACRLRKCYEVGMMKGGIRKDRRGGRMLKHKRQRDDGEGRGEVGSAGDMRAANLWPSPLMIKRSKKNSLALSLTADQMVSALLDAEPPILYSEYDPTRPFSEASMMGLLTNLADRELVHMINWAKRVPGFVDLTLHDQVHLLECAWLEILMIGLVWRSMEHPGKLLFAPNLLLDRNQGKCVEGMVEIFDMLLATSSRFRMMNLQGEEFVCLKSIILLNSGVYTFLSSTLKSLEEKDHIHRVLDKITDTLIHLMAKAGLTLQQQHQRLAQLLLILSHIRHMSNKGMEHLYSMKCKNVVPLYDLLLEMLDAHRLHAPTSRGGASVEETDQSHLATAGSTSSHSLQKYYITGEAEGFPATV
Chain of Thyrotropin-releasing hormone receptor (Homo sapiens) (P34981 whole entry, looked up): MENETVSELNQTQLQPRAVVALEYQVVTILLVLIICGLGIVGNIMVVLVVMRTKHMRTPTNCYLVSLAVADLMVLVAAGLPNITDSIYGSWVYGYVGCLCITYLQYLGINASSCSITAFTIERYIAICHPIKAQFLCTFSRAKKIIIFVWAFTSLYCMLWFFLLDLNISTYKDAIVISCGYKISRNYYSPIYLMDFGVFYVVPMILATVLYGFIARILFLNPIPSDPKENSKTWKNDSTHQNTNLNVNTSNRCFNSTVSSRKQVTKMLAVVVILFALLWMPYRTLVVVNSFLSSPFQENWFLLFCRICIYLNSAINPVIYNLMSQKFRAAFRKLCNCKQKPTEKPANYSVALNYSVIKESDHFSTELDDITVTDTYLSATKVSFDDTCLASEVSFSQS
Chain of Androgen receptor (Homo sapiens) (P10275 whole entry, looked up): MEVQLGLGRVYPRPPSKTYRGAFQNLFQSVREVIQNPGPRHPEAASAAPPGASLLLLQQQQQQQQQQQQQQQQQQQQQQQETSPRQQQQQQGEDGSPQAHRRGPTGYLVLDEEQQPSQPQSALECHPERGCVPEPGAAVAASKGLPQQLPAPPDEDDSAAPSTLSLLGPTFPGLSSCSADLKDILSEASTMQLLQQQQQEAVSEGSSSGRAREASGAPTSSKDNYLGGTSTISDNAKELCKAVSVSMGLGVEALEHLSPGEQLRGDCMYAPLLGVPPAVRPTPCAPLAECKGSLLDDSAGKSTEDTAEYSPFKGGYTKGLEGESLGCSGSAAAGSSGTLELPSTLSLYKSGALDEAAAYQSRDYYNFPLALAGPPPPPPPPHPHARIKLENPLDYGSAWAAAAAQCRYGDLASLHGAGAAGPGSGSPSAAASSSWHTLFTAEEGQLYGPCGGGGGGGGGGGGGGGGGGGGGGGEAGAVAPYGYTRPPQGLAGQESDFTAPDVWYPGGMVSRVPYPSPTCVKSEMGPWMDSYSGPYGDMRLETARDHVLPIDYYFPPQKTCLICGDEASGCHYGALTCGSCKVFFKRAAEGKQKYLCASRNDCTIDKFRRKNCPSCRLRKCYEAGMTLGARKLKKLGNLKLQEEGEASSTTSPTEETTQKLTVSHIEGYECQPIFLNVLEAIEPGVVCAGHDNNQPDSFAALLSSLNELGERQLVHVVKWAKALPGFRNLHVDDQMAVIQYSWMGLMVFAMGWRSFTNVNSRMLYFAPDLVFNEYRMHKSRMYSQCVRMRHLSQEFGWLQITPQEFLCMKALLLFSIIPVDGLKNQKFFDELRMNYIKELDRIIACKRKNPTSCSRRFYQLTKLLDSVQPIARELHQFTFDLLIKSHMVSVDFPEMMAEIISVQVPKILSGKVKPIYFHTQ

Regarding `O=C(/C=C/c1ccccc1)OCc1ccccc1`, the Potency entry in test [1], in test [2], in test [3], in test [4], in [5] and in test [6] was “inactive” throughout. Also, the Potency result in test [7], in [9], in test [10], in [11], in test [12] and in [13] was “inactive” throughout. Further, the Potency entry in test [14], in test [15], in [17] and in test [18] was “inactive” each time. The outcome in [8] and in [16] was inactive.
Take `CC(=O)C1(C)CC2=C(CCCC2(C)C)CC1C` (stereo not drawn): the Potency entry in test [1], in test [2], in test [3], in [4], in [5] and in [6] was “inactive” each time. Moreover, the Potency entry in test [10], in test [13], in test [20], in [14], in test [15] and in test [17] was “inactive” each time. For the same compound, in test [18], the Potency entry was “inactive”. Further, the outcome in [19], in test [8] and in [16] was inactive. Besides, the Potency in [9] was 43.3 µM (active).
Take `CCOC(=O)C(C#N)=C(c1ccccc1)c1ccccc1`: the Potency result in test [1], in test [2], in [4], in [5], in test [6] and in test [9] was “inactive” each time. In addition, the Potency result in test [10], in [11], in test [13], in [14] and in [15] was “inactive” throughout. Further, in test [3], the Potency was 4.33 µM (active) and 5.31 µM (active). The outcome in [8] and in test [16] was inactive.
For the compound `C/C=C/C(=O)O`, the Potency entry in test [1], in test [2], in test [3], in test [4], in test [5] and in test [6] was “inactive” in each case. The Potency entry in test [9], in [10], in [11], in test [12], in test [13] and in test [20] was “inactive” each time. The Potency entry in [14], in [15], in test [17] and in [18] was “inactive” each time. Moreover, the compound was called inactive in test [8] and in test [16].
Turning to `CCCCCCCCCCCO`, the Potency entry in test [1], in [2], in test [3], in [4], in test [5] and in test [6] was “inactive” throughout. The Potency result in [7], in [9], in [10], in [11], in test [12] and in [13] was “inactive” in each case. The Potency entry in test [20], in test [14] and in [15] was “inactive” throughout. Moreover, the call in [8] and in [16] was inactive.
For `Cn1cnc([N+](=O)[O-])c1Sc1ncnc2nc[nH]c12`, the Potency in [1] is 30.4 µM (active); in [5], 4.83 µM (active) and 8.41 µM (active). Also, the Potency result in test [2], in test [3], in [4], in test [6], in test [7] and in test [9] was “inactive” in each case. For the same compound, the Potency result in test [10], in test [11], in test [12], in test [13], in [14] and in [15] was “inactive” each time. The Potency result in test [17] and in test [18] was “inactive” in each case. In addition, the call in [8] and in test [16] was inactive.
As for `c1ccc(Nc2ccccc2)cc1`, the Potency entry in [1], in test [2], in test [5], in test [6], in [9] and in test [10] was “inactive” in each case. The Potency entry in test [11], in [13], in [20], in test [14] and in test [15] was “inactive” throughout. Also, the Potency in test [3] is 24.3 µM (active) and inactive; in [4], 43.2 µM (active) and inactive; in test [12] it was 48.5 µM (active) and inactive. The outcome in test [8] and in test [16] was inactive.
